In PubChem BioAssay:

Columns and labels:
[1] = test system: Human papillomavirus type 1a protein E7 (residues 44-93); assay: HPV1a E7 fragment binders on microarrays, primary screen, biochemical, small-molecule microarray, residues 44-93, 635 nm fluorescence (AID 1108); conditions: small-molecule microarray binding, fluorescence 635 nm; higher = more signal;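 note: E7 fragment applied at 1 µg/mL in TBST for 1 h at 4 C; score combines spot fluorescence with its signal to noise ratio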
[2] = modulators of HCV replicon luciferase signal, primary screen, HCV replication inhibitor project, Huh7 cells, luciferase reporter (AID 1109); conditions: 48 h, higher = more signal;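 note: huh7 hepatoma cells harbouring a luciferase neomycin HCV replicon reporter; luciferase luminescence as measure of HCV replicon replication; test concentration not given here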
[3] = target: Left-right determination factor 2 (Homo sapiens) (UniProt O00292); assay: LEFTY2 binders on small-molecule microarrays, primary screen, biochemical, small-molecule microarray, 635 nm fluorescence scan (AID 1110); conditions: LEFTY2 binding, higher = more signal
Left-right determination factor 2 (Homo sapiens), sequence (O00292 whole entry, looked up): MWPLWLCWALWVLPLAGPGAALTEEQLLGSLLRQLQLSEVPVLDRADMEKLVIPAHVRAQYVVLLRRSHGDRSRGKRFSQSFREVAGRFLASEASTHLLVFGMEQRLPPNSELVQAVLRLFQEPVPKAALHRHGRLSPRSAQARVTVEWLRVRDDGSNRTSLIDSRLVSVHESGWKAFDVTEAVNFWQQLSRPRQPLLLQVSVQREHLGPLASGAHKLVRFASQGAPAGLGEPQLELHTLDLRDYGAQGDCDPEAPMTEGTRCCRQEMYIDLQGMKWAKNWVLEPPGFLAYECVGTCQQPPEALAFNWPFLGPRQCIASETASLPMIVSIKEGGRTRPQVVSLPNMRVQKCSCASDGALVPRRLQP

[4] = target: Calmodulin-1 (Homo sapiens) (UniProt P0DP23); assay: CALM1 binders on microarrays, EGTA buffer, profiling panel, biochemical, small-molecule microarray, Cy5-labelled CALM1 (AID 1111); conditions: Cy5-CALM1 binding fluorescence, higher = more signal;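 note: labelled calmodulin applied in Tris saline Tween buffer holding calcium plus EGTA and DTT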
[5] = target: Calmodulin-1 (Homo sapiens) (UniProt P0DP23); assay: calcium-bound CALM1 binders on microarrays, profiling panel, artefact control for SMM control-protein annotation, biochemical, small-molecule microarray, Cy5-labelled CALM1, plus calcium (AID 1112); conditions: Cy5-CALM1 binding fluorescence, higher = more signal;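 note: score merges spot fluorescence with signal to noise from triplicate slides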
[6] = small-molecule microarray binders of probe aWnt5a, primary screen, biochemical, biotinylated probe, 635/667 nm fluorescence (AID 1113); conditions: higher = more signal;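 note: score merges 667 nm fluorescence intensity with signal-to-noise per printed feature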
[7] = small-molecule microarray binders of probe aShh, primary screen, biochemical, biotinylated probe, 635/667 nm fluorescence (AID 1114); conditions: higher = more signal;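 note: probe is biotin-labelled aShh protein from a stem cell growth factor screen; measures binding of labelled protein to compounds printed on the slide; score merges feature fluorescence at 667 nm with signal-to-noise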
[8] = small-molecule microarray binders of probe aNog, primary screen, biochemical, biotinylated probe, 635/667 nm fluorescence (AID 1115); conditions: higher = more signal;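 note: probe is biotinylated aNog protein used at 0.15 µg/mL for 1 h at 4 C; z-score combines 667 nm fluorescence of each spot with its signal to noise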
[9] = target: Torsin-1A-interacting protein 1 (Homo sapiens) (UniProt Q5JTV8); assay: LAP1 binders from COS7 cell lysate, primary screen, small-molecule microarray, 635/667 nm fluorescence (AID 1116); conditions: COS7-hLAP1 lysate binding, 635 nm fluorescence, higher = more signal
Torsin-1A-interacting protein 1 (Homo sapiens), sequence (Q5JTV8 whole entry, looked up): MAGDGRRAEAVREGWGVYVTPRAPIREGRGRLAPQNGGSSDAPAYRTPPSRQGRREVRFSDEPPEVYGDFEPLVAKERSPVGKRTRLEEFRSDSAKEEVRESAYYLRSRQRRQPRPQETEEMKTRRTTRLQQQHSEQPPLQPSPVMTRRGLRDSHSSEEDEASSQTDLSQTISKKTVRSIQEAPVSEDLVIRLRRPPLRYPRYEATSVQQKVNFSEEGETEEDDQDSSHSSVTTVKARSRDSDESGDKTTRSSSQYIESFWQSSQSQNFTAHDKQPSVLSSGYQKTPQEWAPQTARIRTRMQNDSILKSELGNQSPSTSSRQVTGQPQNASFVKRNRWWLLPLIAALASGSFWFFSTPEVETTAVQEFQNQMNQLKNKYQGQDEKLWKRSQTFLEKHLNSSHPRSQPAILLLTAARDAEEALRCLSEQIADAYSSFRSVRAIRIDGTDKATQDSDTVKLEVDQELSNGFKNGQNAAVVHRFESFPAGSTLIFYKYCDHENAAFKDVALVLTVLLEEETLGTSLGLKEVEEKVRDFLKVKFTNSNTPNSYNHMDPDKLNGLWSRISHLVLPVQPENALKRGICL

[10] = target: Alpha-bungarotoxin (Bungarus multicinctus) (UniProt P60615); assay: alpha-bungarotoxin binders on microarray, profiling panel, artefact control for SMM control protein annotation, biochemical, small-molecule microarray, Alexa647 label, 635/667 nm fluorescence (AID 1117); conditions: alpha-BTX-A647 binding fluorescence, higher = more signal
Alpha-bungarotoxin (Bungarus multicinctus), sequence (P60615 whole entry, looked up): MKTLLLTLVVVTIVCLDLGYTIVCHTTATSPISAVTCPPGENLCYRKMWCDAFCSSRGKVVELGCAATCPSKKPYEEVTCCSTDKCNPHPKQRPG

| Structure (SMILES) | composite z-score [1] | z-score [2] | composite z-score [3] | composite z-score [4] | composite z-score [5] | composite z-score [6] | composite z-score [7] | composite z-score [8] | composite z-score [9] | composite z-score [10] |
| --- | --- | --- | --- | --- | --- | --- | --- | --- | --- | --- |
| C[C@@H](c1ccccc1)N1C(=O)[C@H]2[C@H]3[C@H](O)[C@H](O)CC(=NOC[C@@H](O)COCc4ccco4)[C@H]3CC[C@H]2C1=O | -0.788 | -0.978 | 0.858 | -0.858 | -1.65 | -0.196 | 0.0952 | -0.285 | -0.175 | -0.0662 |
| COc1ccc(COC(=O)NN=C2C[C@@H](O)[C@@H](O)[C@@H]3[C@@H]4C(=O)N([C@@H](C)c5ccccc5)C(=O)[C@@H]4CC[C@@H]23)cc1 | -0.372 | 0.426 | 0.609 | -0.213 | -0.392 | -0.169 | 0.0121 | -0.288 | 0.51 | 0.0288 |
| O=C1CCCC=C1C(O)c1ccc([N+](=O)[O-])cc1 (stereo not given) | -0.607 | -0.67 | 0.387 | -0.79 | -0.499 | -0.101 | -0.288 | -0.489 | 0.315 | -0.237 |
| CCCC[C@H]1CN2[C@@H](CC[C@@H](C)[C@@H]2c2ccc(Br)cc2)C(=O)O1 | 1.01 | -1.04 | 0.671 | 0.849 | -0.0228 | -0.158 | 0.0121 | -0.188 | 0.755 | 0.678 |
| COC(=O)[C@H](C)NC(=O)CCC1CC(OC(=O)NCc2cccc3ccccc23)CC2(CCCC(COC(=O)NCCC(C)C)O2)O1 (stereo not given in full) | 0.991 | -0.243 | 0.449 | -0.234 | -0.371 | -0.109 | -0.147 | -0.268 | -0.228 | -0.178 |
| CC(C)[C@H](NC(=O)OC(C)(C)C)[C@@H](O)CC(=O)C(C)(C)C | 0.223 | 0.515 | -0.1 | -0.32 | -0.748 | -0.18 | -0.24 | 0.237 | 0.161 | 0.302 |
| COc1ccc2c(c1)O[C@@H](c1cccc(C(F)(F)F)c1)[C@H](O)C2=O | 0.368 | 1.18 | 0.428 | 0.172 | -0.427 | -0.172 | -0.304 | -0.0496 | 0.342 | 0.375 |
| COC(=O)[C@H](C)NC(=O)CCC1CC(OC(=O)NCc2cccc3ccccc23)CC2(CCCC(COC(=O)NCCc3ccccc3OC)O2)O1 (stereo not given in full) | 1.39 | -0.314 | 0.621 | 0.75 | -0.37 | -0.15 | 0.0141 | 0.0356 | 0.787 | 0.638 |
| COCCNC(=O)OCC1CCCC2(CC(OC(=O)NCc3cccc4ccccc34)CC(CCC(=O)N[C@@H](C)C(=O)OC)O2)O1 (stereo not given in full) | 1.35 | -0.942 | 0.781 | 0.171 | -0.62 | -0.144 | -0.0006 | -0.256 | 0.002 | 0.801 |
| CON=C(C)CCC(=O)OC[C@H]1O[C@H](C#Cc2ccccc2)C=C[C@@H]1Oc1ccc(C)cc1 | 0.247 | -3.53 | 0.395 | -0.118 | -0.545 | -0.0924 | -0.0709 | 0.0369 | 0.571 | 0.35 |
| O=C1[C@H]2[C@H]3[C@H](O)[C@H](O)CC(=NOCc4ccccc4)[C@H]3CC[C@H]2C(=O)N1C1CCCCC1 | 0.656 | 0.409 | 0.531 | 0.55 | 0.158 | -0.0572 | 0.0754 | 0.165 | -0.106 | 1.01 |
| O=C1[C@H]2[C@H]3[C@H](O)[C@H](O)CC(=NO[C@@H]4O[C@H](CO)[C@@H](O)[C@H](O)[C@H]4O)[C@H]3CC[C@H]2C(=O)N1C[C@@H]1CCCO1 | -0.429 | -0.232 | 0.399 | -0.551 | -1.1 | -0.118 | -0.117 | -0.379 | -0.367 | -0.0473 |
| CC(CCC(=O)OC[C@H]1O[C@H](C#Cc2ccccc2)C=C[C@@H]1Oc1ccc(C)cc1)=NO[C@@H](C)c1cc(-c2c(C)cc(C)cc2C)no1 | -0.612 | -0.824 | -0.547 | -0.413 | -0.262 | -0.232 | 0.0121 | -0.118 | 0.328 | 0.326 |
| O=C(NCCC[N+]1=CC=NC1c1ccccc1)N1CCCc2nc(-c3ccc(Br)cc3)ccc21 (stereo not given) | 0.107 | -3.49 | 0.498 | 0.626 | 0.0894 | -0.0145 | 0.0141 | 0.0481 | 0.0439 | -0.436 |
| CCN1C(=O)[C@H]2[C@H]3[C@H](O)[C@H](O)CC(=NOC(C)CN4CCCc5nc(C)c(C)cc54)[C@@H]3CC[C@H]2C1=O (stereo not given in full) | 0.562 | -1.21 | 0.803 | -0.528 | -1.03 | -0.0478 | 0.275 | 0.182 | 0.304 | -0.0882 |
| CC(=O)OC[C@H]1O[C@H](CC=NOC(C)CN2CCCCc3nc(C)c(C)cc32)C=C[C@@H]1OC(C)=O (stereo not given in full) | 1.11 | -0.339 | 1.08 | -0.208 | -0.745 | 0.0044 | -0.179 | 0.0805 | 0.556 | 0.971 |
